High-throughput results deposited in PubChem by several laboratories.
CRFR2-BP ag: CRF-BP/CRF-R2 complex agonism | 0.46% of 350,000 active | HEK293 CRF-R2/CRF-BP, calcium dye fluorescence (FLIPR); percent of saturating CRF peptide response | activation, % at 13.2 µM;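 active = activation of at least 50%, plus an integration ratio under a set limit after plate pattern correction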
MEKK3 PB1 HTS: MEKK3-MEK5 PB1 interaction, increase or decrease; 1.4% of 290,000 active; Q99759; binding response (% of control), % at 10 µM; AID 1529; bead-based flow cytometry, Alexa488-MEK5 binding to MEKK3; actives lie on both sides; 0 = blocked by unlabeled MEK5, 100 = vehicle;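 active = binding response more than 3 SD above or below the average of its plate-row segment, actives on both sides; inconclusive = wells at one plate position flagged as instrument error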;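 also: Alexa488 bead fluorescence after subtracting the streptavidin-only scavenger bead signal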
MEKK2 WT-MEK5: raises or lowers MEK5 binding to wildtype human MEKK2 PB1 domain | 1.1% of 290,000 active | bead flow cytometry, Alexa488-MEK5 binding to MEKK2 WT; actives lie on both sides | binding response (% of control), % at 10 µM; in the data active = binding response below about 67% or above about 130%; inconclusive = no clear call, values can overlap the other calls; inactive = in between
CRFR2-BP antag: antagonists of CRF-binding protein/CRF-R2 receptor complex; HEK293 CRF-R2/CRF-BP, CRF-induced calcium fluorescence; 0.59% of 350,000 active; AID 588475; inhibition, % at 11.8 µM;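 active = inhibition of the ligand-induced calcium signal above about 50% at the single tested concentration, limit read from the data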
ABCB6 inh MLPCN: blocks the human ABCB6 transporter; fluorescence ratio to DMSO, % at 10 µM; AID 602162; 0.19% of 360,000 active; K562-ABCB6 porphyrin accumulation, flow cytometry, 1 h; active compounds read low;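 active = fluorescence ratio to DMSO below 75%, the collection mean minus 3 SD; inconclusive = too few cells collected in the well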;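 also: signal is porphyrin accumulated inside mitochondria; lower ratio means ABCB6 inhibition with less porphyrin fluorescence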
Target sequence (Q9NP58 whole entry, looked up): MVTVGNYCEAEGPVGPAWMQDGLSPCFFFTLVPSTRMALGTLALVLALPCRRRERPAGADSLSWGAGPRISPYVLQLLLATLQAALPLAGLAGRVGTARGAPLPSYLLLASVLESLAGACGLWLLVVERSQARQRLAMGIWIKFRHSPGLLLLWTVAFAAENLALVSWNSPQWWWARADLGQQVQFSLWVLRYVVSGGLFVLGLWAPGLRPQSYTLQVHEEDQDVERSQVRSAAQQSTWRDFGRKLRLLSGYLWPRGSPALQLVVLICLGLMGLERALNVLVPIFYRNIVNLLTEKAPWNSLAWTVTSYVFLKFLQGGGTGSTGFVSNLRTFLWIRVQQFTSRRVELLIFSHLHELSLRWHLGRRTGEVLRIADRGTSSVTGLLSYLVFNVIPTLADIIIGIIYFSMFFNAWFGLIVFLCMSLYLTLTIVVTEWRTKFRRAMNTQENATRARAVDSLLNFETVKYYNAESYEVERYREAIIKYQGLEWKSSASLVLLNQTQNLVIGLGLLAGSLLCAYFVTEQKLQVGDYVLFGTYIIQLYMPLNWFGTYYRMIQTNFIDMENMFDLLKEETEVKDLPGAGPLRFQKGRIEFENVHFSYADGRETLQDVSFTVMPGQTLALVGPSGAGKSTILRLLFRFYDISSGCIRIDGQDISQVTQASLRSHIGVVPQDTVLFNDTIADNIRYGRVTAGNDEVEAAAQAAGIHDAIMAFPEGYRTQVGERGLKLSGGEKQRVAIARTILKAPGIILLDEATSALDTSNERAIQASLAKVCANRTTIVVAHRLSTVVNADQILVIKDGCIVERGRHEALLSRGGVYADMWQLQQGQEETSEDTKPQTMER
MEKK2mut PB1 HTS: signal of MEK5 binding to mutant human MEKK2 PB1 domain; 0.35% of 290,000 active; AID 1530; percent response, % at 10 µM; bead flow cytometry, Alexa488-MEK5 binding to MEKK2 mutant; in the data active = percent response above about 24%, passing the limit was not always enough
Of the large screens only hits and unclear results are named; the others gave an inactive call; [ ] = remark or other dose. Rows were chosen to be rich in hits. Some 2.9% of all compounds tested hit in one or more screens of this group.

N#Cc1nc(Nc2cccc(Cl)c2)c2ncn(C3CCCC3)c2n1	CRFR2-BP antag 97 (no result: MEKK3 PB1 HTS, MEKK2 WT-MEK5, MEKK2mut PB1 HTS)
O=C(NCCc1ccccc1)c1c[nH]c2ccccc2c1=O	CRFR2-BP ag 73 (no result: MEKK3 PB1 HTS, MEKK2 WT-MEK5, MEKK2mut PB1 HTS)
Cc1ccc(-c2noc(-c3c(C)noc3C)n2)cc1	none
Cc1ccccc1Cn1ccc(NC(=O)c2cc3ncc(Br)cn3n2)n1	CRFR2-BP antag 66
Cc1ccc(CNC(=O)c2cccc3c2C(=O)c2ccc(N4CCCCC4)cc2S3(=O)=O)cc1	CRFR2-BP ag 57 (no result: MEKK3 PB1 HTS, MEKK2 WT-MEK5, MEKK2mut PB1 HTS)
C=CCOc1ccc(C=NNc2ccc(S(=O)(=O)Nc3ccccc3C(=O)O)cc2[N+](=O)[O-])cc1OC	CRFR2-BP antag 67 (no result: MEKK3 PB1 HTS, MEKK2 WT-MEK5, MEKK2mut PB1 HTS)
O=C(N/N=C/c1c(O)n(-c2ccc(Cl)cn2)c(=O)c2ccccc12)C1CC1	none
Cc1nc(NC(=O)COC(=O)c2ccc(CO)cc2)c(Cl)cc1Cl	none (no result: MEKK3 PB1 HTS, MEKK2 WT-MEK5, MEKK2mut PB1 HTS)
CC(=O)c1ccc(CCCCc2ccc(C(C)=O)cc2)cc1	none (no result: MEKK3 PB1 HTS, MEKK2 WT-MEK5, MEKK2mut PB1 HTS)
CCCCc1cc2c(cn1)=C(OC(=O)c1cnc3ccccc3n1)C(C)(OC(=O)CC)C(=O)C=2 (stereo not drawn)	MEKK2 WT-MEK5 143 (no result: ABCB6 inh MLPCN)
CS(=O)(=O)C1=NSC2=NC(=O)/C(=C\c3cccn3-c3ccc(Cl)cc3)C(=N)N21	CRFR2-BP antag 57
CCN(Cc1ccccc1)C(=O)COC(=O)[C@@H]1CCCN1C(=O)c1cccs1	none (no result: MEKK3 PB1 HTS, MEKK2 WT-MEK5, MEKK2mut PB1 HTS)
CCOC(=O)c1sc(-c2ccccc2)cc1NC(=O)Nc1ccccc1	none
Cc1[nH]c(=O)nc(SCc2cccc(Cl)c2)c1C#N	none
Cc1cc(NC(=O)CN2C(=O)NC(C)(c3ccc(OC(F)F)cc3)C2=O)no1 (stereo not drawn)	CRFR2-BP ag 78
O=[N+]([O-])c1cccc(COc2ccc(CN3CCOCC3)cc2)c1	CRFR2-BP antag 82 (no result: MEKK3 PB1 HTS, MEKK2 WT-MEK5, MEKK2mut PB1 HTS)
CSc1ccccc1NC(=O)COC(=O)c1ccc(-n2nc(C)cc2C)cc1	none (no result: MEKK3 PB1 HTS, MEKK2 WT-MEK5, MEKK2mut PB1 HTS)
COc1ccc(/C=N/n2c(-c3n[nH]c4c3CCC4)n[nH]c2=S)cc1	CRFR2-BP antag 100
O=C1C(=Nc2cccc(Cl)c2)CC(c2ccc(Cl)cc2)N1c1cccc(Cl)c1 (stereo not drawn)	none
Cc1ccc(C(=O)NNC(=O)Cc2nc3nc(C)cc(C)n3n2)cc1	none
COc1ccc(C(=O)CSc2nnn(-c3cccc(NC(C)=O)c3)n2)cc1	CRFR2-BP ag 69
CCCCP(=O)(c1ccccn1)c1ccccn1	none (no result: MEKK3 PB1 HTS, MEKK2 WT-MEK5, MEKK2mut PB1 HTS)
Cc1nn(C(C)C)c(C)c1CN1CCC(C(=O)Nc2cccc(-c3cccc(F)c3)c2)CC1	MEKK2 WT-MEK5 135
COc1ccc(OC)c(N(CC(=O)NC2CCCC2)S(=O)(=O)c2ccc(OC)c(OC)c2)c1	none
O=C(Nc1nc(-c2ccccc2)cs1)c1ccc2c(c1)S(=O)(=O)c1ccccc1C2=O	CRFR2-BP antag 86
Cc1ccc(/C=C/C(=O)OCC(=O)Nc2cccc(S(=O)(=O)N(C)C)c2)o1	MEKK2 WT-MEK5 10
COC(=O)c1ccc(CSc2nc3ccc(Cl)cc3[nH]2)o1	none
COc1ccccc1CN(C(=O)c1cnccn1)C(C(=O)NC1CCCCC1)c1cc(OC)c(OC)c(OC)c1 (stereo not drawn)	none
N#Cc1c(NC(=O)CSc2nc(-c3ccco3)cc(C(F)(F)F)n2)sc2c1CCCC2	none
O=[N+]([O-])c1cc(/C=N/OCc2c(Cl)cccc2Cl)ccc1N1CCOCC1	ABCB6 inh MLPCN 54
CCn1nc([N+](=O)[O-])c(C(C#N)c2nc3cc(C(F)(F)F)ccc3s2)c(Cl)c1=O (stereo not drawn)	CRFR2-BP antag 68.2
CC1(c2ccc(OC(F)F)cc2)NC(=O)N(CC(=O)Nc2ccc(F)cc2)C1=O (stereo not drawn)	none
Cc1ccc(C(=O)NNCC(=O)Nc2ccc(Cl)cc2F)cc1	none (no result: MEKK3 PB1 HTS, MEKK2 WT-MEK5, MEKK2mut PB1 HTS)
COc1cc(OC)cc(C(=O)Nc2ccc(S(=O)(=O)Nc3cnc4ccccc4n3)cc2)c1	CRFR2-BP antag 65 (no result: MEKK3 PB1 HTS, MEKK2 WT-MEK5, MEKK2mut PB1 HTS)
COC(=O)c1cccnc1-n1c(=O)c2cccnc2n(Cc2cccc([N+](=O)[O-])c2)c1=O	none
Cc1cc(C)nc(SCc2nnc(SCc3ccc([N+](=O)[O-])cc3)n2Cc2ccco2)n1	CRFR2-BP antag 79
C[C@H](NC(=O)c1nc[nH]c1C(=O)NCCCCCN)C(=O)OCc1ccccc1	none (no result: MEKK3 PB1 HTS, MEKK2 WT-MEK5, MEKK2mut PB1 HTS)
Nc1ncnc2c1ncn2[C@@H]1O[C@H](CNCc2ccc(OCC(=O)Nc3nccs3)cc2)[C@@H](O)[C@H]1O	none (no result: MEKK3 PB1 HTS, MEKK2 WT-MEK5, MEKK2mut PB1 HTS)
CCOc1ccc2noc3c2c1C(=O)c1ccccc1-3	none (no result: MEKK3 PB1 HTS, MEKK2 WT-MEK5, MEKK2mut PB1 HTS)
CCCn1nc([N+](=O)[O-])c(C(C#N)c2nc3ccccc3o2)c(Cl)c1=O (stereo not drawn)	CRFR2-BP antag 74.4
COc1cc(/C=C2\CCC(C)C3=C(c4cc(OC)c(OC)c(OC)c4)C(C#N)=C(N)OC32)cc(OC)c1OC (stereo not drawn)	CRFR2-BP ag 63 (no result: MEKK3 PB1 HTS, MEKK2 WT-MEK5, MEKK2mut PB1 HTS)
CCCCCc1cc(O)c2c(C)cc(=O)oc2c1	none
Cc1cc2c(cc1S(=O)(=O)N1CCN(c3ccccc3)CC1)OCCN2C	none
CCC1CCCCN1CCCNC(=O)c1ccc(/C=C2/Sc3ccccc3NC2=O)cc1 (stereo not drawn)	MEKK2 WT-MEK5 151
COc1ccc(Cl)cc1NC(=O)c1cccc([N+](=O)[O-])c1O	CRFR2-BP antag 83 (no result: MEKK3 PB1 HTS, MEKK2 WT-MEK5, MEKK2mut PB1 HTS)
Nc1nc(CN2CCc3ccccc3C2)nc(Nc2ccccc2)n1	CRFR2-BP antag 74
Cc1ccc(N(CC(=O)NCc2ccccc2)C(=O)CCC(=O)Nc2ccccn2)cc1C	none
COc1ccc(-n2ncc(C(C)NS(=O)(=O)c3cc(C)sc3C)c2C)cc1 (stereo not drawn)	CRFR2-BP antag 51 (no result: MEKK3 PB1 HTS, MEKK2 WT-MEK5, MEKK2mut PB1 HTS)
COc1ccc(Br)cc1/C=C(\C(=O)O)c1ccc(S(=O)(=O)N2CCCCC2)s1	none (no result: MEKK3 PB1 HTS, MEKK2 WT-MEK5, MEKK2mut PB1 HTS)
COc1ccccc1NS(=O)(=O)c1cc(NC(=O)Nc2ccc(Cl)cc2Cl)ccc1N1CCCCC1	none
CCCCc1nnc(NC(=O)CCN2C(=O)C3CC=CCC3C2=O)s1 (stereo not drawn)	none (no result: MEKK3 PB1 HTS, MEKK2 WT-MEK5, MEKK2mut PB1 HTS)
CCOC(=O)CCS(=O)(=O)c1nc(-c2ccccc2)cc(C(F)(F)F)n1	ABCB6 inh MLPCN 72.0
CCOC(=O)c1c(CC(C)C)csc1/N=C/C1C(=O)CCCC1=O	none
O=C(Nc1cccc2ncccc12)c1ccc2c(c1)OCCO2	CRFR2-BP ag 57
Cc1ccc(CNC(=O)c2cccc3c2C(=O)c2ccc(N4CCOCC4)cc2S3(=O)=O)cc1	none (no result: MEKK3 PB1 HTS, MEKK2 WT-MEK5, MEKK2mut PB1 HTS)
CC(=O)N1N=C(C)CC1c1ccc(OCc2ccccc2)cc1 (stereo not drawn)	CRFR2-BP antag 52
N#Cc1c2n(c3c(=O)n(Cc4ccc(Cl)cc4)cnc13)CCCCC2	none
O=C(Nc1cccc(-c2cscn2)c1)C1CCN(Cc2ccc(CO)o2)CC1	none
CC(C)(C)c1cc(CP(=O)(c2ccccc2)c2ccccc2)cc(C(C)(C)C)c1O	none
CCOC(=O)c1ccc(NCn2c(=O)oc3ccccc32)cc1	CRFR2-BP ag 62
CCn1c(Cl)c(C=O)s/c1=N\S(=O)(=O)c1ccccc1	ABCB6 inh MLPCN 38
